Results as given in PubChem BioAssay (NCATS).
Values joined by “and” are separate entries in the source; they are usually repeats but may differ in a detail not shown here. Identical values can stand only once. Inconclusive results are not listed. A call without a number means that no potency is given here. Values without a mark were called inactive. Active and inactive are the calls of the source. Calls follow the shape of the dose curve; as a rule, active = well fitted cell-killing curve with a large enough effect; inconclusive = small, poorly fitted or top-dose-only effect, or effect the other way; inactive = no such curve, though single readings can be large or run the other way.

Test: Viability qHTS for spleen associated tyrosine kinase inhibitor (SYKi) naive MV4-11 cells (AID 1963823); also: nearly all actives have a fitted effect of over 40% in size
Details: MV4-11 AML viability, CellTiter-Glo luminescence, 72 h; series mostly up to 45 µM
Procedure, shortened: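 Viability of MV4-11 AML cells lacking prior SYK inhibitor exposure is scored by CellTiter-Glo luminescence following 72 hr compound incubation at 37 C, 5% CO2, seeded at 500 cells per well.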
Potency is read from the fitted curve at half-maximal effect.

Structure (SMILES)	Potency	viability (% of control)
C=C1CCC2C(C)(C(=O)OC)CCCC2(C)C1CCC(C)CC(=O)O (stereo not given)	inactive	–
CC(C)=CCc1cc(C(O)C2NC(=O)CNC(=O)C(Cc3c[nH]c4ccccc34)NC(=O)C3CCCN3C(=O)CNC(=O)C(C(C)C)NC(=O)CNC2=O)ccc1O (stereo not given)	–	78.4% [at 9.25 µM]
Cc1ccc(C(=O)N(CCCN)C(c2oc3cc(Cl)ccc3c(=O)c2Cc2ccccc2)C(C)C)cc1 (stereo not given)	inactive	–
C/C=C(/COC(=O)/C(C)=C/C)C(=O)OC(CC)c1ccc(OC)c(OC)c1 (stereo not given)	inactive	–
CCN(CCN(C)C)C(=O)CNCc1cc(C(N)=O)ccn1	inactive	–
C=C1C(=O)O[C@@H]2[C@H]1[C@H](O)C[C@]1(C)[C@@H](O)CC=C(C)[C@@H]21	9.2 µM (active)	–
C[C@@H]1O[C@@H](O[C@H]2[C@H](OC(=O)[C@]34CCC(C)(C)C[C@H]3C3=CCC5[C@@]6(C)CC[C@H](O[C@@H]7O[C@H](C(=O)O)[C@@H](O)[C@H](O)[C@H]7O[C@@H]7O[C@H](CO)[C@H](O)[C@H](O)[C@H]7O)[C@@](C)(C=O)C6CC[C@@]5(C)[C@]3(C)C[C@H]4O)O[C@H](C)[C@H](O[C@@H]3O[C@H](C)[C@H](O)[C@H](O)[C@H]3O)[C@@H]2O)[C@H](O)[C@H](O)[C@H]1O[C@@H]1OC[C@@H](O)[C@H](O[C@@H]2O[C@H](CO)[C@@H](O)[C@H](O)[C@H]2O)[C@H]1O (stereo not given in full)	–	5.74% [at 4.97 µM]
COc1cc2c(cc1OC)CN(C(=O)/C=C/c1c(-c3ccccc3)n(C)c3ncccc13)CC2	2.59 µM (active)	–
CC(C)c1cc2c(c(O)c1O[C@@H]1O[C@H](CO)[C@@H](O)[C@H](O)[C@H]1O)CC1(O)CCC(O)C(C)(C)C1CC2 (stereo not given in full)	inactive	–
CC(C)CC(c1c(O)c(C=O)c(O)c(C=O)c1O)C1CCC(C)(O)C2CC(C(C)(C)O)CCC12C (stereo not given)	inactive	–
Nc1nonc1-c1nc2cnccc2n1C1CCCCC1	0.517 µM (active)	–
C/C=C(\C)C(=O)OC[C@H]1O[C@@H](O[C@H]2[C@@H](O[C@H]3O[C@H](COC(=O)/C(C)=C/C)[C@@H](O)[C@H](O)[C@H]3O[C@@H]3O[C@H](COC(=O)/C(C)=C/C)[C@@H](O)[C@H](OC(=O)/C(C)=C/C)[C@H]3O)O[C@H](COC(=O)/C(C)=C/C)[C@@H](O)[C@@H]2O)[C@H](O)[C@@H](O)[C@@H]1O	–	68.7% [at 9.25 µM]
Cc1ccc(-c2c(C(=O)CF)n(CCCO)c3ncnc(N)c23)cc1	3.66 µM (active)	–
O=C(NCC1CCN(Cc2cccc(Cl)c2)CC1)[C@@H]1CCCN(c2ncnc3c2nc2n3CCCC2)C1	2.31 µM (active)	–
C/C=C(\C)C(=O)O[C@@H]1CC2[C@@H](CC=C3C[C@@H](O[C@H]4C[C@H](OC)[C@H](O[C@H]5C[C@H](OC)[C@H](O[C@@H]6O[C@H](C)[C@@H](O[C@H]7C[C@H](OC)[C@H](O[C@@H]8O[C@H](CO)[C@@H](O)[C@H](O)[C@H]8O)[C@@H](C)O7)[C@H](OC)[C@H]6O)[C@@H](C)O5)[C@@H](C)O4)CC[C@@]32C)[C@@]2(O)CC[C@H](C(C)=O)[C@@]12C (stereo not given in full)	–	53.3% [at 9.25 µM]
C[C@@H]1CC[C@]2(C(=O)O[C@@H]3O[C@H](CO)[C@@H](O)[C@H](O)[C@H]3O)CC[C@]3(C)C(=CCC4[C@@]5(C)C[C@@H](O)[C@H](O)[C@](C)(C(=O)O)C5CC[C@]43C)[C@@H]2[C@]1(C)O (stereo not given in full)	inactive	–
CC(C)O[C@@H]1O[C@H](CO)[C@@H](O)[C@H](O)[C@H]1O	inactive	–
COc1ccc(/C=C/C(=O)O[C@@H]2[C@@H](O)[C@H](C)O[C@@H](OC3C4C=COC(O[C@@H]5O[C@H](CO)[C@@H](O)[C@H](O)[C@H]5O)C4C4(CO)OC34)[C@@H]2O)cc1OC (stereo not given in full)	inactive	–
C=C[C@H]1[C@H](O[C@@H]2O[C@H](CO)[C@@H](O)[C@H](O)[C@H]2O)OC=C(C(=O)OC)[C@H]1C[C@@H]1c2cc(O)c(O)cc2CCN1C(C)=O	inactive	–
COc1cc(-c2cc(-c3cccc(O)c3)cnc2N)cc(OC)c1OC	11.6 µM (active)	–

Structure (SMILES)	Potency	viability (% of control)
C[C@H](CN(C)C)Oc1nc(Nc2cc3cccc(Cl)c3cn2)cnc1C#N	259 nM (active) and 934 nM (active)	–
COC12CC3C(C(C)C1=CC(=O)O2)C(O)C(OC(C)=O)C1C(C)(C)C(OC(C)=O)CCC31C (stereo not given)	inactive	–
CCCCC(=O)N(Cc1ccc(-c2ccccc2-c2nn[nH]n2)cc1)C(C(=O)O)C(C)C (stereo not given)	inactive	–
CC1=C(C)C(=O)OC(C(C)C2CCC3C4C5OC5C5(O)CC(OC6OC(CO)C(OC7OC(C)C(O)C(O)C7O)C(O)C6O)CC(O)C5(C)C4CCC23C)C1 (stereo not given)	inactive	–
CN(CCO)C1CCN(c2ccc(Nc3ncc4c5ccnc(F)c5n(C5CCCC5)c4n3)nc2)CC1	0.0355 µM (active)	–
CC1(C)C2CCC1(C)C(OC(=O)C(O)(CC(=O)O)CC(=O)O)C2 (stereo not given)	inactive	–
CC1CC[C@]2(C(=O)O)CC[C@]3(C(=O)O)C(=CCC4[C@@]5(C)CC[C@H](O[C@@H]6O[C@H](CO)[C@@H](O)[C@H](O)[C@H]6O)C(C)(C)C5CC[C@]43C)C2C1C (stereo not given in full)	inactive	–
OC[C@H]1O[C@@H](O[C@H]2[C@H](O)[C@@H](CO)O[C@@H](OCc3ccccc3)[C@@H]2O[C@@H]2OC[C@](O)(CO)[C@H]2O)[C@H](O)[C@@H](O)[C@@H]1O	inactive	–
CC1(C)S[C@@H]2[C@H](NC(=O)[C@H](NC(=O)N3CCN(S(C)(=O)=O)C3=O)c3ccccc3)C(=O)N2[C@H]1C(=O)O	inactive	–
CC(O)CO[C@@H]1O[C@H](CO)[C@@H](O)[C@H](O)[C@H]1O (stereo not given in full)	inactive	–
C/C(CO)=C1/CCC23COC(C2)C(O)(C(=O)O)CCC13 (stereo not given)	inactive	–
CC(C)c1nc(N(C)S(C)(=O)=O)nc(-c2ccc(F)cc2)c1/C=C/[C@@H](O)C[C@@H](O)CC(=O)O	8.2 µM (active)	–
CC[C@H](C)[C@H](NC(=O)[C@H](Cc1ccc(O)cc1)NC(=O)[C@@H](N)C(C)C)C(=O)N[C@@H](Cc1cnc[nH]1)C(=O)N1CCC[C@H]1C(=O)N[C@@H](Cc1ccccc1)C(=O)O	–	98.9% [at 4.97 µM]
O=C1N=C(O)S/C1=C\c1ccc2nccnc2c1	13 µM (active)	–
CC1CCCCN1CCCOC(=O)c1ccc(OC2CCCCC2)cc1 (stereo not given)	8.41 µM (active)	–
CN(C)CCN(Cc1ccc(-c2ccc(CNCCc3ccccc3)cc2)cc1)C(=O)CCC1CCCC1	1.03 µM (active)	–
C=C1C(=O)O[C@@H]2[C@H]1CCC(C)=C(CCC(=O)O)[C@@]2(C)O	9.2 µM (active)	–
COc1cc(O)c2c(c1)C1=CC(O)C(O)CC1(C)OC2=O (stereo not given)	inactive	–
CCOC(=O)OCC/C(SC(=O)OCC)=C(\C)N(C=O)Cc1cnc(C)nc1N	inactive	–
C/C=C1\[C@H](O[C@@H]2O[C@H](CO)[C@@H](O)[C@H](O)[C@H]2O)OC=C(C(=O)O)[C@H]1CC(=O)OCCc1ccc(O)cc1	inactive	–
